{"source": "PubChem BioAssay (Tox21)", "note": "The source made the active and inactive calls. Calls come from the whole dose curve."}
{"test": "qHTS assay to identify small molecule agonists of the sonic hedgehog signaling (Shh) pathway (AID 1259368);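 note: NIH/3T3-derived 3T3Gli1-Luc cells carrying a stable Gli1-driven firefly luciferase reporter; nearly all actives have a fitted effect of over 15% in size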", "settings": "NIH/3T3 Gli1-Luc reporter, luciferase, 24 h; series mostly up to 92.4 µM", "text": "National Center for Advancing Translational Sciences [NCATS]\nNIH Chemical Genomics Center [NCGC]\nU.S. Environmental Protection Agency [EPA]\nNational Institutes of Environmental Health Sciences [NIEHS]\nNational Toxicology Program [NTP]\nThe sonic hedgehog (Shh) pathway is essential for normal embryonic development. Dysregulation of the Shh pathway can cause severe developmental defects in organs. Therefore chemicals that interfere with the pathway are potential developmental toxicants. A cell line designated 3T3Gli1-Luc (DMB/OARSA/CFSAN/FDA, Laurel, MD), a NIH/3T3 derived clone containing stably integrated Gli1-Luc reporter is used to detect chemical interference of the Shh pathway, by changes in the expression of the firefly Luc gene under the control of the Gli1 transcriptional response element. This cell line was used to screen Tox21 libraries for identifying and prioritizing the potential developmental toxicants that interfere Shh pathway.\n3T3 Gli1-Luc cells were dispensed at 2,000 per well in 5uL of culture medium into white solid bottom 1536-well plates (Greiner Bio-One, Monroe, NC) using a Multidrop Combi (Thermo Scientific, Waltham, MA) dispenser. The assay plates were incubated at 37 C and 5% CO2 for 4hr, and then 23nL of compounds dissolved in DMSO and positive control were transferred using a Pintool station (Wako, San Diego, CA). The assay plates were incubated at 37C and 5% CO2 for 24hr. For luciferase read, 4uL of Amplite Luciferase reporter gene assay reagent (AAT Bioquest, Inc. Sunnyvale, CA) was added to each well of the assay plates using Flying Reagent Dispenser (FRD, Aurora Discovery, San Diego, CA) and incubated at room temperature for 30min. The luminescence signal was measured using a ViewLux plate reader (Perkin Elmer, Shelton, CT)."}
{"smiles": "Cc1cc(O)c2c(c1)C(=O)c1cc(O)cc(O)c1C2=O", "outcome": "inactive"}
{"smiles": "CCCCCCCCCCCCOCC1CO1", "note": "(stereo not given)", "outcome": "inactive"}
{"smiles": "OCC1CCCO1", "note": "(stereo not given)", "outcome": "inactive"}
{"smiles": "O=c1c(-c2ccc(O)cc2)coc2cc(O)ccc12", "outcome": "inactive"}
{"smiles": "CCCCNC(N)=O", "outcome": "inactive"}
{"smiles": "COCC(C)O", "note": "(stereo not given)", "outcome": "inactive"}
{"smiles": "CCc1ccccc1O", "outcome": "inactive"}
{"smiles": "CCCCCCCCC", "outcome": "inactive"}
{"smiles": "C=C(C)C(=O)OCCCCCC", "outcome": "inactive"}
{"smiles": "CCc1ccc(O)cc1", "outcome": "inactive"}
{"smiles": "C=C1CC[C@H](O)CC1=C/C=C1\\CCC[C@]2(C)[C@@H]([C@H](C)/C=C/[C@H](C)C(C)C)CC[C@@H]12", "outcome": "inactive"}
{"smiles": "COCC(=O)O", "outcome": "inactive"}
{"smiles": "CCCCC(CC)COC(=O)CCCCCCCC(=O)OCC(CC)CCCC", "note": "(stereo not given)", "outcome": "inactive"}
{"smiles": "CS(=O)(=O)Nc1ccc([N+](=O)[O-])cc1Oc1ccccc1", "outcome": "inactive"}
{"smiles": "CCCCOCCO", "outcome": "inactive"}
{"smiles": "O=C(c1ccc(O)cc1)c1ccc(O)cc1O", "outcome": "inactive"}
{"smiles": "Cc1cc(Cc2ccc(N)c(C)c2)ccc1N", "outcome": "inactive"}
{"smiles": "Oc1ccc2ccccc2c1", "outcome": "inactive"}
{"smiles": "C=C(C#N)C(=O)OCC", "outcome": "inactive"}
{"smiles": "O=[N+]([O-])C(CO)(CO)CO", "outcome": "inactive"}
{"smiles": "C=C1C2CCC(C2)C1(C)C", "note": "(stereo not given)", "outcome": "inactive"}
{"smiles": "C=C(C)C(=O)OCCCCCCCCCCCC", "outcome": "inactive"}
{"smiles": "C/C=C(C)/C=C/C=C(C)C", "outcome": "inactive"}
{"smiles": "Cc1ccc(N)c(S(=O)(=O)O)c1", "outcome": "inactive"}
{"smiles": "Nc1c(S(=O)(=O)O)cc(Br)c2c1C(=O)c1ccccc1C2=O", "outcome": "inactive"}
{"smiles": "NS(=O)(=O)c1cc2c(cc1Cl)NC=NS2(=O)=O", "outcome": "inactive"}
{"smiles": "CC1CC(OC(=O)c2ccccc2O)CC(C)(C)C1", "note": "(stereo not given)", "outcome": "inactive"}
{"smiles": "CC(C)(N=C=O)c1cccc(C(C)(C)N=C=O)c1", "outcome": "inactive"}
{"smiles": "CC(C)(C)C(=O)C1C(=O)c2ccccc2C1=O", "outcome": "inactive"}
{"smiles": "O=C(O)c1ccc([N+](=O)[O-])cc1", "outcome": "inactive"}
{"smiles": "C=C(C)C(=O)OCCC[Si](OC)(OC)OC", "outcome": "inactive"}
{"smiles": "Nc1nc2ncc(CNc3ccc(C(=O)N[C@@H](CCC(=O)O)C(=O)O)cc3)nc2c(=O)[nH]1", "outcome": "inactive"}
{"smiles": "O=C1O[C@H](CO)[C@@H](O)[C@H](O)[C@H]1O", "outcome": "inactive"}
{"smiles": "CNC[C@H](O)[C@@H](O)[C@H](O)[C@H](O)CO", "outcome": "inactive"}
{"smiles": "CC(C)NCC(O)COc1cccc2ccccc12", "note": "(stereo not given)", "outcome": "inactive"}
{"smiles": "CCCCCCCCCCC=CC1CC(=O)OC1=O", "note": "(stereo not given)", "outcome": "inactive"}
{"smiles": "CC1(C)O[C@@H]2C[C@H]3[C@@H]4C[C@H](F)C5=CC(=O)CC[C@]5(C)[C@H]4[C@@H](O)C[C@]3(C)[C@]2(C(=O)CO)O1", "outcome": "inactive"}
{"smiles": "O=[N+]([O-])c1cc(N(CCO)CCO)ccc1NCCO", "outcome": "inactive"}
{"smiles": "COC(=O)c1ccc(C(=O)OC)cc1", "outcome": "inactive"}
{"smiles": "OC1CCCC1", "outcome": "inactive"}
